Results published in PubChem BioAssay AID1159580 (chemical genetic matrix, 2015).
“And” between values parts separate entries of the source, which are not always exact repeats. Identical values can stand only once. Screen size: about 5,500 compounds; about 2,000 (36%) were called active. Not shown: some 18% with an inconclusive outcome. No stated cut-off is given here; in the data, active means normalized growth mostly below about 0.91 (no sharp cut-off); inconclusive means no clear call, values can overlap the other calls; inactive means mostly above about 0.92. This is one part of the list.

Test: chemical genetic growth profiling, strain panel (AID 1159580);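 further: tested at 20 µM; growth read once vehicle control cultures reached saturation at 30 °C; 1 = growth at the plate median or of vehicle wells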
Details: S. cerevisiae deletion strains, growth OD

Measured: normalized growth

C[N+](C)(C)CCOP(=O)([O-])OP(=O)(O)OC[C@H]1OC(n2ccc(N)nc2=O)[C@H](O)[C@@H]1O (some centres not stated)
inactive: locus YAL013W, strain DEP1, stronger effect = lower value 0.99 | locus YAL021C, strain ccr4, stronger effect = lower value 1 | locus YAL026C, strain drs2, stronger effect = lower value 1 | locus YAL030W, strain snc1, stronger effect = lower value 0.991 | locus YBL061C, strain skt5, stronger effect = lower value 0.983 | locus YBR009C, strain hhf1, stronger effect = lower value 1.01 | locus YBR021W, strain FUR4, stronger effect = lower value 1.01 | locus YBR023C, strain chs3, stronger effect = lower value 0.987 | locus YBR171W, strain sec66, stronger effect = lower value 0.962 | locus YBR229C, strain ROT2, stronger effect = lower value 1 | locus YBR231C, strain swc5, stronger effect = lower value 0.976 | locus YBR279W, strain paf1, stronger effect = lower value 0.992 | locus YCL011C, strain gbp2, stronger effect = lower value 0.998 | locus YCL016C, strain dcc1, stronger effect = lower value 1.01 | locus YCL029C, strain bik1, stronger effect = lower value 0.999 | locus YCL061C, strain MRC1, stronger effect = lower value 0.972 | locus YCL069W, strain vba3, stronger effect = lower value 0.975 | locus YCR088W, strain abp1, stronger effect = lower value 0.98 | locus YDL005C, strain med2, stronger effect = lower value 0.977 | locus YDL035C, strain GPR1, stronger effect = lower value 0.993 | locus YDL040C, strain nat1, stronger effect = lower value 0.979 | locus YDL074C, strain BRE1, stronger effect = lower value 0.972 | locus YDL101C, strain DUN1, stronger effect = lower value 0.999 | locus YDL134C, strain PPH21, stronger effect = lower value 1.01 | locus YDL185W, strain tfp1, stronger effect = lower value 0.992 | locus YDL192W, strain arf1, stronger effect = lower value 1.01 | locus YDR001C, strain nth1, stronger effect = lower value 0.978 | locus YDR069C, strain doa4, stronger effect = lower value 0.976 | locus YDR101C, strain arx1, stronger effect = lower value 0.989 | locus YDR137W, strain rgp1, stronger effect = lower value 0.991 | locus YDR150W, strain NUM1, stronger effect = lower value 1 | locus YDR159W, strain sac3, stronger effect = lower value 1 | locus YDR162C, strain NBP2, stronger effect = lower value 0.981 | locus YDR195W, strain ref2 0.94 | locus YDR297W, strain sur2, stronger effect = lower value 0.989 | locus YDR318W, strain mcm21, stronger effect = lower value 1.01 | locus YDR334W, strain swr1, stronger effect = lower value 0.974 | locus YDR335W, strain msn5, stronger effect = lower value 0.991 | locus YDR388W, stronger effect = lower value 1 | locus YDR392W, strain spt3, stronger effect = lower value 1.05 | locus YDR502C, strain sam2, stronger effect = lower value 0.995 | locus YEL003W, strain gim4, stronger effect = lower value 0.986 | locus YEL037C, strain rad23, stronger effect = lower value 0.976 | locus YEL061C, strain CIN8 (second series), stronger effect = lower value 0.971 | locus YEL061C, strain CIN8, stronger effect = lower value 0.996 | locus YER015W, strain faa2, stronger effect = lower value 1 | locus YER016W, strain bim1, stronger effect = lower value 0.985 | locus YER110C, stronger effect = lower value 1 | locus YER111C, strain swi4, stronger effect = lower value 0.978 | locus YER155C, strain BEM2 (second series), stronger effect = lower value 0.98 | locus YER155C, strain BEM2, stronger effect = lower value 0.995 | locus YER167W, strain BCK2, stronger effect = lower value 1.02 | locus YFR010W, strain ubp6, stronger effect = lower value 0.974 | locus YGL078C, strain dbp3, stronger effect = lower value 0.998 | locus YGL086W, strain mad1, stronger effect = lower value 1.01 | locus YGL167C, strain pmr1, stronger effect = lower value 0.973 | locus YGL173C, strain kem1, stronger effect = lower value 0.983 | locus YGL227W, strain vid30, stronger effect = lower value 0.973 | locus YGL240W, strain doc1, stronger effect = lower value 0.969 | locus YGL248W, strain PDE1, stronger effect = lower value 1.02 | locus YGL253W, strain hxk2, stronger effect = lower value 0.993 | locus YGR078C, strain PAC10, stronger effect = lower value 0.997 | locus YGR135W, strain pre9, stronger effect = lower value 0.987 | locus YGR229C, strain SMI1, stronger effect = lower value 0.98 | locus YGR252W, strain gcn5, stronger effect = lower value 1.02 | locus YHR013C, strain ard1, stronger effect = lower value 0.969 | locus YHR027C, strain rpn1, stronger effect = lower value 0.992 | locus YHR030C, strain SLT2, stronger effect = lower value 0.998 and 1 | locus YHR079C, strain IRE1 (second series), stronger effect = lower value 1.01 | locus YHR079C, strain IRE1, stronger effect = lower value 1.01 | locus YHR094C, strain hxt1, stronger effect = lower value 0.997 | locus YHR129C, strain ARP1, stronger effect = lower value 1.01 | locus YHR142W, strain chs7, stronger effect = lower value 0.98 | locus YHR200W, strain rpn10, stronger effect = lower value 1 | locus YIL066C, strain RNR3, stronger effect = lower value 0.995 | locus YIL073C, strain SPO22, stronger effect = lower value 1.06 | locus YIL125W, strain kgd1, stronger effect = lower value 1 | locus YIR030C, strain dcg1, stronger effect = lower value 0.999 | locus YJL092W, strain hpr5, stronger effect = lower value 0.974 | locus YJL095W, strain BCK1 (second series), stronger effect = lower value 0.99 | locus YJL095W, strain BCK1, stronger effect = lower value 0.987 and 0.994 | locus YJL115W, strain asf1, stronger effect = lower value 0.977 | locus YJL129C, strain trk1, stronger effect = lower value 0.99 | locus YJL134W, strain LCB3, stronger effect = lower value 1 | locus YJL154C, strain vps35, stronger effect = lower value 0.981 | locus YJL164C, strain tpk1, stronger effect = lower value 1 | locus YJL166W, strain qcr8, stronger effect = lower value 0.963 | locus YJL168C, strain set2, stronger effect = lower value 1 | locus YJL187C, strain SWE1 (second series), stronger effect = lower value 1 | locus YJL187C, strain SWE1, stronger effect = lower value 0.993 | locus YJR043C, strain POL32, stronger effect = lower value 1.02 | locus YJR066W, strain TOR1, stronger effect = lower value 0.952
